Several values for one entry are separate records, joined by “and”; a condition that tells them apart may be missing. Equal entries are not always repeated. Activity calls are given as the source filed them.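 Rule for the calls: active = compounds whose cell count with miR-34 switched on is under 0.7 times the count with it off; inactive = the rest.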
Experiment: viability loss with induced miR-34 in A549 – imaging, A549 dox-inducible miR-34, nuclei and caspase counts, primary screen (AID 1347080); note: test concentration not given here
Conditions: A549 miR-34 inducible, Hoechst nuclei count, 48 h
[1] = stronger effect = lower value, cell number ratio, induced over uninduced
[2] = measured here: relative caspase fold change +Dox/-Dox
[3] = measured here: total cells with miR-34 induction, stronger effect = lower value
[4] = measured here: total cells without miR-34 induction

Row | Structure (SMILES) | fold change [1] | fold change [2] | cell count [3] | cell count [4]
1 | CCCCCCCCCCCCCCCCCC(=O)OCC | 0.95 (inactive) | 2.18 | 5760 | 6060
2 | O=C(O)CCC/C=C\C[C@@H]1[C@@H](/C=C/[C@@H](O)C2Cc3ccccc3C2)[C@@H](F)C[C@@H]1O | 0.86 (inactive) | 2.11 | 4580 | 5320
3 | CCCCC[C@@H](O)CC[C@H]1[C@H](O)CC(=O)[C@@H]1CCCCCCC(=O)O | 0.971 (inactive) | 1.47 | 5350 | 5510
4 | COc1ccc2c(c1)c(CC(=O)NCCc1ccccc1)c(C)n2C(=O)c1ccc(Cl)cc1 | 1.02 (inactive) | 0.638 | 6040 | 5920
5 | CC(C)[C@H](O)C(=O)O | 0.982 (inactive) | 1.05 | 5470 | 5570
6 | CC/C(=C\C(=N/O)C(N)=O)C(C)[N+](=O)[O-] (stereo not drawn) | 1.05 (inactive) | 1.1 | 6540 | 6230
7 | CCCCCCCCCCCCCCCC(=O)OC[C@H](COP(=O)([O-])OCC[N+](C)(C)C)OC(=O)CCCCCCCC(=O)O | 0.924 (inactive) | 0.678 | 5760 | 6240
8 | CCCCC(C)(O)C/C=C/[C@H]1[C@H](O)CC(=O)[C@H]1CCCCCCC(=O)OC (stereo partly drawn) | 1.02 (inactive) | 1.88 | 5420 | 5290
9 | O=C(O)c1c[nH]c2c(ccc3cccnc32)c1=O | 0.93 (inactive) | 0.866 | 5740 | 6180
10 | CO[C@H]1CC(O[C@@H]2/C(C)=C/C[C@@H]3C[C@@H](C[C@]4(C=C[C@H](C)[C@@H](C5CCCCC5)O4)O3)OC(=O)[C@@H]3C=C(C)[C@@H](O)[C@H]4OC/C(=C\C=C\[C@@H]2C)[C@]43O)O[C@@H](C)C1O[C@H]1C[C@H](OC)[C@@H](O)[C@H](C)O1 (stereo partly drawn) | 0.703 (inactive) | 1.24 | 405 | 576
11 | CCCCCCCOC(=O)Cc1c(C)n(C(=O)c2ccc(Cl)cc2)c2ccc(OC)cc12 | 0.949 (inactive) | 0.801 | 6160 | 6490
12 | CCC(O)/C=C/C=O (stereo not drawn) | 0.941 (inactive) | 1.21 | 5860 | 6230
13 | CCCCC/C=C\C/C=C\CCCCCCCC(=O)OC(CO)CO | 0.978 (inactive) | 0.884 | 5470 | 5600
14 | CCCCCCCCCCCCC(=O)N[C@H]1CCOC1=O | 0.915 (inactive) | 1.35 | 5190 | 5670
15 | O=C(O)COc1ccc(C(=O)c2cccs2)c(Cl)c1Cl | 0.964 (inactive) | 0.701 | 5800 | 6010
16 | O=P(O)(O)OC1[C@H](O)[C@H](O)C(O)[C@H](O)[C@H]1O (stereo partly drawn) | 1.11 (inactive) | 0.357 | 6420 | 5790
17 | C/C=C/C[C@@H](C)[C@@H](O)[C@H]1C(=O)N[C@@H](CC)C(=O)N(C)CC(=O)N(C)[C@@H](CC(C)C)C(=O)N[C@@H](C(C)C)C(=O)N(C)[C@@H](CC(C)C)C(=O)N[C@@H](C)C(=O)NC(C)C(=O)N(C)[C@@H](CC(C)C)C(=O)N(C)[C@@H](CC(C)C)C(=O)N(C)[C@@H](C(C)C)C(=O)N1C (stereo partly drawn) | 1.02 (inactive) | 1.6 | 2270 | 2230
18 | CC(C)OC(=O)CCC/C=C\C[C@@H]1[C@@H](/C=C/[C@@H](O)CCc2ccccc2)[C@H](O)C[C@@H]1O | 0.961 (inactive) | 1.39 | 5640 | 5870
19 | COc1ccc2c(c1)c(CC(=O)Nc1cccnc1)c(C)n2C(=O)c1ccc(Cl)cc1 | 0.996 (inactive) | 0.947 | 5760 | 5780
20 | CCCCCCCCCCCCCCCCOC[C@H](COP(=O)([O-])OCC[N+](C)(C)C)OC | 0.789 (inactive) | 1.27 | 5780 | 7330
21 | Cc1c(C)c2c(c(C)c1O)CCC(C)(CCCC(C)C(=O)O)O2 (stereo not drawn) | 0.962 (inactive) | 0.303 | 5890 | 6120
22 | CCCCCCCCCCCCCCCC(=O)NC[C@@H](C)O | 1.02 (inactive) | 0.848 | 6270 | 6160
23 | CCCCC[C@@H](O)/C=C/[C@H]1C=CC(=O)[C@@H]1CCCCCCC(=O)O | 0.9 (inactive) | 0.638 | 4870 | 5400

Row | Structure (SMILES) | fold change [1] | fold change [2] | cell count [3] | cell count [4]
24 | N[C@@H](CSCCB(O)O)C(=O)O | 1.01 (inactive) | 1.73 | 6340 | 6260
25 | CCCCCCCCCCCSCC(=O)O | 1.05 (inactive) | 1.04 | 6160 | 5890
26 | COc1cc(/C=C/c2ccc(Cl)cc2)cc(OC)c1 | 1.01 (inactive) | 0.802 | 6120 | 6070
27 | C/C(O)=C1\C(=O)[C@@H]2[C@H]3c4c[nH]c5cccc(c45)C[C@H]3C(C)(C)N2C1=O | 1.02 (inactive) | 0.893 | 2150 | 2100
28 | Clc1ccc(/C=C/c2cc(Cl)cc(Cl)c2)cc1 | 1.02 (inactive) | 0.743 | 5370 | 5270
29 | CCCCCCCC/C=C\CCCCCCCC(=O)Nc1c(C(C)C)cccc1C(C)C | 0.999 (inactive) | 0.853 | 5690 | 5700
30 | C#CCOc1ccccc1CCCCCC(=O)O | 1.11 (inactive) | 0.728 | 5930 | 5330
31 | Cn1c([N+](=O)[O-])cc[n+]1C | 0.892 (inactive) | 0.659 | 8620 | 9670
32 | CCCCC[C@H](O)/C=C/[C@@H]1[C@@H](C/C=C/CCCC(=O)O)[C@H](O)C[C@H]1O | 0.95 (inactive) | 1.55 | 5260 | 5540
33 | O=C(CCCCc1ccccc1)C(F)(F)C(F)(F)F | 0.952 (inactive) | 1.77 | 5980 | 6280
34 | CCOC(=O)c1ccnc(C(=O)OCC)c1 | 0.975 (inactive) | 0.9 | 5540 | 5690
35 | CCCCCC(=O)CC[C@H]1[C@H](O)CC(=O)[C@@H]1CCCCCCC(=O)O | 0.94 (inactive) | 1.43 | 5620 | 5980
36 | C1CCC(NC(=NC2C3CC4CC(C3)CC2C4)N2CCOCC2)CC1 (stereo not drawn) | 1.04 (inactive) | 1.05 | 5720 | 5520
37 | CCCCC[C@H](O)/C=C/[C@H]1[C@H](O)CC(=O)[C@@H]1C/C=C\CCCC(=O)OCC(O)CO (stereo partly drawn) | 0.945 (inactive) | 0.932 | 5540 | 5860
38 | CCCCCC(=O)CC[C@H]1C(=O)C[C@H](O)[C@@H]1C/C=C\CCCC(=O)O | 1.27 (inactive) | 1.09 | 6060 | 4770
39 | CC(C)=CCC/C(C)=C/CC/C(C)=C/CC[C@]1(C)CCc2cc(O)cc(C)c2O1 | 0.922 (inactive) | 1.06 | 5270 | 5720
40 | CC(C)=CCC/C(C)=C/CC/C(C)=C/CC[C@]1(C)CCc2cc(O)c(C)c(C)c2O1 | 0.98 (inactive) | 0.749 | 5370 | 5480
41 | CCCCC[C@H](O)/C=C/[C@H]1[C@H](O)CC(=O)[C@@H]1CCCCCCCO | 0.891 (inactive) | 2.02 | 5100 | 5730
42 | CC(C)CCOc1ccc(N)cc1 | 0.779 (inactive) | 2.13 | 3780 | 4850
43 | CCCCC/C=C\C/C=C\C/C=C\C/C=C\CCCC(=O)C(F)(F)F | 0.997 (inactive) | 0.841 | 5370 | 5390
44 | COc1ccc(/C=C/c2ccccc2F)cc1 | 0.866 (inactive) | 1.67 | 5810 | 6700
45 | CCCCCCOC(=O)[C@@]1(O)CC2OC1(C)n1c3ccccc3c3c4c(c5c6ccccc6n2c5c31)C(=O)NC4 (stereo partly drawn) | 0.758 (inactive) | 1.42 | 4880 | 6430
46 | O=C(O)CCC/C=C/C[C@@H]1[C@@H](CC[C@@H](O)CCc2ccccc2)[C@H](O)C[C@@H]1O | 0.961 (inactive) | 1.3 | 5820 | 6060

Row | Structure (SMILES) | fold change [1] | fold change [2] | cell count [3] | cell count [4]
47 | CCCCC(C)(C)[C@H](O)/C=C/[C@H]1C=CC(=O)[C@@H]1C/C=C\CCCC(=O)O | 0.967 (inactive) | 1.18 | 5990 | 6200
48 | CCCCCCCC/C=C\CCCCCCCC(=O)OCC | 1 (inactive) | 0.399 | 5610 | 5590
49 | CCCC[C@H](C)C[C@H](O)/C=C/[C@@H]1[C@@H](CCCCCCC(=O)O)[C@@H](O)C[C@H]1O | 0.931 (inactive) | 1.78 | 5490 | 5900
50 | CCCCC[C@H](O)/C=C/[C@H]1[C@H](O)CC(=O)[C@@H]1CCCCCCCCC(=O)O | 0.947 (inactive) | 1.98 | 5400 | 5700
51 | C/C=C/C(=O)O[C@H](COCCCCCCCCCCCCCCCC)COP(=O)([O-])OCC[N+](C)(C)C | 0.851 (inactive) | 1.03 | 4860 | 5710
52 | C#CCCC[C@@H](O)CCCCCCCCCCC(=O)O | 0.902 (inactive) | 1.14 | 5310 | 5890
53 | O=C(NCc1ccc(Cl)c(Cl)c1)O[C@H]1CCc2ccccc21 | 1.02 (inactive) | 1.19 | 5770 | 5680
54 | CCCCC[C@H](O)/C=C/[C@H]1C=CC(=O)[C@H]1CCCCCCC(=O)O | 0.88 (inactive) | 1.97 | 5070 | 5760
55 | O=C(O)CCC/C=C\C[C@@H]1[C@@H](/C=C/C(=O)COc2cccc(C(F)(F)F)c2)[C@H](O)C[C@@H]1O | 0.949 (inactive) | 0.381 | 6020 | 6340
56 | CCCCC[C@H](O)/C=C/[C@H]1[C@H](O)CC(=O)[C@H]1C/C=C\CCCC(=O)OC(C)C | 0.953 (inactive) | 1.45 | 5550 | 5820
57 | CCCCC[C@H](O)/C=C/[C@H]1C=CC(=O)[C@@H]1CCCCCCC(=O)OCC | 0.941 (inactive) | 1.83 | 5280 | 5620
58 | CCCCC/C=C\C/C=C\C/C=C\C/C=C\CCCC(=O)O[C@H](COCCCCCCCCCCCCCCCC)COP(=O)([O-])OCC[N+](C)(C)C | 0.94 (inactive) and 0.936 (inactive) | 1.77 and 0.976 | 5550 and 5760 | 5910 and 6160
59 | O=C1OC2(c3ccc(O)cc3Oc3cc(OS(=O)(=O)c4c(F)c(F)c(F)c(F)c4F)ccc32)c2ccccc21 (stereo not drawn) | 1.09 (inactive) | 0.755 | 6600 | 6070
60 | CCCCC[C@H](O)/C=C/[C@@H]1[C@H]2C/C=C\CCCC(=O)O[C@@H]1C[C@@H]2O | 0.912 (inactive) | 0.907 | 5380 | 5900
61 | NC(=Nc1ccc(F)cc1)NO | 1.01 (inactive) | 1.07 | 5540 | 5470
62 | CCc1c(OCCCCCC(C)(C)c2nn[nH]n2)cc(O)cc1C(C)=O | 1.03 (inactive) | 0.73 | 6030 | 5840
63 | Cc1nc(-c2ccc(C(F)(F)F)cc2)sc1C(=O)NCc1ccc(OC(C)(C)C(=O)O)cc1 | 0.946 (inactive) | 0.5 | 5220 | 5520
64 | CCCCC[C@](C)(O)/C=C/[C@@H]1[C@@H](C/C=C\CCCC(=O)OC)[C@@H](O)C[C@H]1O | 0.977 (inactive) | 1.61 | 6340 | 6490
65 | CCCCC[C@@](C)(O)/C=C/[C@@H]1[C@@H](C/C=C\CCCC(=O)OC)[C@@H](O)C[C@H]1O | 0.949 (inactive) | 1.07 | 5940 | 6260
66 | CCCCC/C=C\C/C=C\C/C=C\C/C=C\CCCC(=O)Oc1ccc2ccc(=O)oc2c1 | 0.939 (inactive) | 0.946 | 5890 | 6270
67 | CCCCC[C@H](O)/C=C/[C@H]1[C@H](O)CC(=O)[C@@H]1C/C=C\CCCC(=O)NC(CO)CO | 1.04 (inactive) | 1.67 | 6080 | 5870

From PubChem BioAssay
